Measured values published in the supplement of paper PMC6555819.

How the values were obtained:
Assay in all cases: PBM binding z-score (relative to random genomic background probes); higher = stronger binding; sequences stand for … in GC…GCGATTGACAGCGTAGAATGAAGG
[1] = tested on: PPARg:RXRa DBDmut IVT, anti-RXR (DBD mutation: RXRa K156A/R161A, NR concentration 270 nM, RXRa partner concentration 90 nM)
Summary of the method: (§1)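 Binding buffer was PBS pH 7.4 with 2% milk, 0.02% Triton X-100, 1 mM DTT, 0.2 mg/mL BSA and 0.4 mg/ml salmon testes DNA. In it, ligand-free nuclear receptor dimers were incubated 1 h on custom Agilent 4×180K protein-binding microarrays carrying double-stranded probes. Antibodies against each partner (one per run) detected binding, and z-scores were calculated against random background probes after regression normalization of scanned fluorescence.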

[2] = tested on: PPARg:RXRa IVT, anti-PPARg (NR concentration 270 nM, RXRa partner concentration 90 nM)
Summary of the method: as §1

[3] = tested on: PPARg DBDmut:RXRa IVT, anti-PPARg (DBD mutation: PPARg1 K132A/R137A, NR concentration 270 nM, RXRa partner concentration 90 nM)
Summary of the method: as §1

[4] = tested on: PPARg DBDmut IVT, anti-PPARg (DBD mutation: PPARg1 K132A/R137A, NR concentration 270 nM)
Summary of the method: as §1

[5] = tested on: PPARg homodimer (NR concentration 180 nM)
Summary of the method: as §1

[6] = tested on: PXR:RXRa (NR concentration 270 nM, RXRa partner concentration 90 nM)
Summary of the method: as §1

[7] = tested on: PXR homodimer (NR concentration 270 nM)
Summary of the method: as §1

[8] = tested on: RARa:RXR (NR concentration 270 nM, RXRa partner concentration 90 nM)
Summary of the method: as §1

[9] = tested on: RARa homodimer (NR concentration 270 nM)
Summary of the method: as §1

[10] = tested on: RARb:RXRa (NR concentration 270 nM, RXRa partner concentration 90 nM)
Summary of the method: as §1

[11] = tested on: RARb homodimer (NR concentration 270 nM)
Summary of the method: as §1

[12] = tested on: RARg:RXRa (NR concentration 270 nM, RXRa partner concentration 90 nM)
Summary of the method: as §1

[13] = tested on: RARg homodimer (NR concentration 270 nM)
Summary of the method: as §1

[14] = tested on: RXRa DBDmut IVT, anti-RXR (DBD mutation: RXRa K156A/R161A, NR concentration 90 nM)
Summary of the method: as §1

[15] = tested on: RXRa homodimer (NR concentration 180 nM)
Summary of the method: as §1

[16] = tested on: THRa:RXRa (NR concentration 90 nM, RXRa partner concentration 90 nM)
Summary of the method: as §1

[17] = tested on: THRa homodimer (NR concentration 90 nM)
Summary of the method: as §1

[18] = tested on: VDR homodimer (NR concentration 270 nM)
Summary of the method: as §1

Sequence | PBM binding z-score [1] | PBM binding z-score [2] | PBM binding z-score [3] | PBM binding z-score [4] | PBM binding z-score [5] | PBM binding z-score [6] | PBM binding z-score [7] | PBM binding z-score [8] | PBM binding z-score [9] | PBM binding z-score [10] | PBM binding z-score [11] | PBM binding z-score [12] | PBM binding z-score [13] | PBM binding z-score [14] | PBM binding z-score [15] | PBM binding z-score [16] | PBM binding z-score [17] | PBM binding z-score [18]
TCTGTTAGGTCAGTTGGTCAGCTAACGAGCTGCC | 2.15 | 3.2 | 2.86 | 2.08 | 1.91 | 0.988 | 0.313 | 1.29 | 0.814 | 3.71 | 3.01 | 3.01 | 4.2 | 1.33 | 1.19 | 2.68 | 1.69 | 0.469
AGAATGAGGTTATTAAGATCCGGGAATTGCGGTC | 2.93 | 2.17 | 0.655 | 0.352 | 1.11 | 0.959 | 0.153 | 1.28 | -0.0311 | 1.48 | 0.644 | 0.904 | 0.682 | 1.93 | 1.68 | 2.29 | 0.695 | 0.784
ACAGACAGGTGATGAAGGTAACTCTGGCTATCAT | 0.0322 | 0.477 | 0.353 | 0.0262 | 0.0574 | -0.19 | -0.412 | 0.0777 | -0.252 | 0.114 | -0.162 | 0.325 | 0.249 | -0.432 | 0.387 | 0.0574 | -0.327 | -0.648
TCGAGTAGGTTAGTCGGGGCATTAAGCCAACATA | 2.22 | 1.85 | -0.456 | 0.127 | 0.173 | 0.149 | -0.182 | 0.471 | -0.436 | 0.306 | 0.232 | 0.0892 | -0.106 | 0.352 | -0.0422 | 1.02 | -0.508 | 0.177
TTTAGTTGGTCACGGAGGTCACACACGACGGGTA | 3.69 | 5.36 | 1.78 | 1.9 | 3.37 | 4.93 | 1.92 | 4.96 | 2.05 | 4.08 | 4.52 | 5.05 | 5.2 | 0.387 | 4.87 | 3.75 | 3.15 | 3.7
ACTAGCAGGCCAAGTTTGGGTCACGCAAACAAAG | 1.23 | 1.63 | -0.285 | -0.284 | 0.631 | 1.61 | -0.0621 | 2.51 | -0.0801 | 2.33 | 2.72 | 3.25 | 2.19 | -0.213 | 1.71 | 3.3 | 1.78 | 0.403
CCTACTGGGCTAAGGTCATTGATCAGTCAAAGCA | 2.72 | 2.94 | -0.43 | -0.707 | 2.17 | 4.1 | 1.25 | 4.17 | -0.024 | 3.5 | 3.59 | 4.14 | 3.51 | 1.83 | 4.07 | 3.95 | 4.04 | 2.94
GCTAGTTGGTCAGTAAAAGTTCACACACCGGTCG | 0.674 | 0.916 | -0.358 | 0.138 | 2.26 | 3.43 | 3.27 | 2.53 | 1.14 | 2.73 | 3.69 | 3.04 | 2.42 | 1.07 | 1.82 | 1.46 | 0.436 | 2.91
CTCGAAAGGTCGTGCTCAGGCGAGTATACCAAAC | 0.449 | 1.53 | 0.141 | -0.559 | 0.928 | 2.68 | -0.312 | 3.16 | -0.0786 | 3.98 | 2.65 | 4.35 | 3.64 | 1.3 | 4.75 | 2.88 | -0.037 | 0.812
GCTCGGAGGACAAGGTCAGAGGTTTGTCCGTAGA | -0.0469 | 1.09 | -1.25 | -0.886 | 0.801 | 1.78 | -0.0547 | 2.19 | -0.638 | 3.47 | 3.27 | 3.12 | 3.27 | 0.666 | 2.53 | 3.07 | 1.42 | 1.2
AGAATGACGTTATTAAGATCAGGGAATTGCGGTC | -0.6 | -0.306 | 0.0629 | 0.222 | -0.803 | -0.327 | -0.378 | -0.472 | -0.0308 | -0.451 | -0.448 | -0.146 | 0.0594 | -0.095 | -0.18 | -0.42 | -0.892 | -0.318
ATCTCTAGGTAAAAGTTCGGTGAATCCCGAGGAT | 2.29 | 2.74 | 1.06 | 1.26 | 0.445 | 0.402 | 0.883 | 0.471 | 0.857 | 0.906 | 0.446 | 0.536 | 0.526 | 0.2 | 0.463 | 0.583 | 0.177 | 0.68
CCGACTGGAGCAAAGGTTACCATACTCAGTACGA | 2.35 | 3.51 | -0.17 | 0.137 | 0.916 | 1.77 | 0.124 | 2.73 | -0.322 | 1.74 | 2.17 | 1.89 | 1.29 | 0.545 | 2.57 | 1.39 | 0.122 | 0.17
CCTACTCGGCCACGAAAGGTCATTGATTCAGTGA | 2.57 | 2.28 | -0.0183 | -0.203 | 3.66 | 5.12 | 1.83 | 5.43 | 1.61 | 4.03 | 4.79 | 4.8 | 4.78 | 0.99 | 5.02 | 3.53 | 1.03 | 2.62
CGAACTATGTCATTGACAGGACAGTGAATAGTAA | 3.29 | 2.17 | 0.536 | 1.15 | 0.302 | 0.0899 | 0.452 | 0.317 | 0.439 | 0.614 | 0.32 | 0.772 | 0.637 | 0.491 | 0.127 | 0.297 | -0.398 | 0.0338
